The supplement of paper PMC13380429
A number with no mark means an inactive call.

System: Vero E6 infected with SARS-CoV-2
Assay: inhibition of SARS-CoV-2 cytopathic effect; higher = more antiviral protection, active = above 15
Conditions: 48 h

SMILES	inhibition of SARS-CoV-2 cytopathic effect (1 nM) [%]	inhibition of SARS-CoV-2 cytopathic effect (8.33 nM) [%]	inhibition of SARS-CoV-2 cytopathic effect (100 nM) [%]	inhibition of SARS-CoV-2 cytopathic effect (833.33 nM)	inhibition of SARS-CoV-2 cytopathic effect (10000 nM) [%]
COc1ccc(-n2nc(C(F)(F)F)cc2-c2ccc(Cl)cc2)cc1	2.57	3.29	1.98	1.58%	-5.13
COC(=O)N[C@@H](C)CNc1nccc(-c2cn(C(C)C)nc2-c2cc(Cl)cc(NS(C)(=O)=O)c2F)n1 [Encorafenib (LGX818)]	0.31	0.31	2.88	6.46%	-1.13
C=C1C(=O)O[C@@H]2C[C@@]3(C)CCC[C@H](C)C3=C[C@H]12 [alantolactone]	-2.07	-0.06	-2.01	1.03%	12.6
COC1CCN(C(=O)c2cc(Cc3n[nH]c(=O)c4ccccc34)ccc2F)CC1	-0.72	7.33	4.58	3.41%	4.58
Cc1cccc(C)c1NC(=O)C[N+](C)(C)C	-1.32	0.36	0.02	-0.1%	0.5
CCN(CC)C(=O)[C@@]1(c2ccccc2)C[C@H]1CN [milnacipran]	-4.3	-3.38	-4.94	-0.26%	1.05
NC(=O)C1=CN([C@@H]2O[C@H](COP(=O)(O)OP(=O)(O)OC[C@H]3O[C@@H](n4cnc5c(N)ncnc54)[C@H](O)[C@@H]3O)[C@@H](O)[C@H]2O)C=CC1 [coenzyme-I]	-3.2	-4.29	1.16	1.03%	1.66
O=C(O)CC/C=C\C[C@@H]1CO[C@H](c2ccccc2Cl)O[C@@H]1c1ccccc1O (racemic)	0.52	1	-2.37	0.59%	-2.08
Cc1cc(F)c(Nc2ncnc3cc(OCc4ccccc4)ccc23)cc1O	-3.67	-0.24	-1.17	-2.03%	-1.32
Cc1ccc(-c2cc(C(F)(F)F)nn2-c2ccc(S(N)(=O)=O)cc2)cc1 [celecoxib]	1.41	1.32	1.91	1.62%	-4.95
BrC1C(Br)C(Br)C(Br)C(Br)C1Br (stereo not given) [1,2,3,4,5,6-hexabromocyclohexane]	-2.03	-1.15	-1.07	-1.96%	9.07
CCCCCCCCCCCC1=C(O)C(=O)C=C(O)C1=O [embelin]	0.27	-0.22	-1.48	-2.76%	-6.88
Cc1noc(C)c1-c1ccc(-c2cc(C(N)=O)c(NC(N)=O)s2)c(O[C@H]2CCNC2)c1	1.7	2.12	2.46	-12.1%	2.19
COc1ccc(/C=C2\CCCN=C2c2cccnc2)c(OC)c1	-0.63	0.1	0.18	1.08%	2.4
C[C@]12CC[C@@H]3c4ccc(O)cc4CC[C@H]3[C@@H]1CC[C@@H]2OC(=O)CCC1CCCC1 [estradiol-cypionate]	-1.71	-1.36	-3.51	1.21%	1.69
O=C1NCN(c2ccccc2)C12CCN(CC1COc3ccccc3O1)CC2 (stereo not given) [spiroxatrine]	-0.76	0.74	1.03	0.28%	0.38
COC(=O)N1CCN(Cc2cccc(NC(=O)Nc3ccc(C)nc3)c2F)CC1 [omecamtiv-mecarbil]	-0.03	0.93	-0.98	0.86%	3.03
CCOC(=O)[C@H](CCc1ccccc1)N[C@@H](C)C(=O)N1CCC[C@H]1C(=O)O [enalapril]	-1.51	-1.35	-0.07	2.42%	0.52
NNC(=O)CSc1nc2scc(-c3ccccc3)c2c(=O)n1-c1ccccc1	-1.69	1.94	-0.83	-2.58%	-1.58
Cc1cc(NC(=O)Nc2ccc(F)c(F)c2)n(-c2ccccc2)n1	-0.5	-1.46	0.29	-0.03%	0.43

SMILES	inhibition of SARS-CoV-2 cytopathic effect (1 nM) [%]	inhibition of SARS-CoV-2 cytopathic effect (8.33 nM) [%]	inhibition of SARS-CoV-2 cytopathic effect (100 nM) [%]	inhibition of SARS-CoV-2 cytopathic effect (833.33 nM)	inhibition of SARS-CoV-2 cytopathic effect (10000 nM) [%]
Nc1ccccc1NC(=O)c1ccc(CNc2nccc(-c3cccnc3)n2)cc1 [mocetinostat]	0.57	-0.45	-0.53	1.7%	-0.45
C[C@H]1COc2c(C3(N)CC3)c(F)cc3c(=O)c(C(=O)O)cn1c23 [pazufloxacin]	-5.2	-1.82	2.15	0.57%	-3.15
NC1CCN(c2nc3c(cc2F)c(=O)c(C(=O)O)cn3-c2ccc(F)cc2F)C1 (stereo not given) [tosufloxacin]	-2.93	0.34	-3.49	-3.32%	-0.08
Cc1nnc(-c2ccc3occ(-c4ccc([S+](C)[O-])cc4)c3c2)o1 (stereo not given)	0.61	0.11	-1.48	1.56%	8.77
O=C(O)c1cc(-c2ccc(F)cc2F)ccc1O [diflunisal]	1.75	-3.3	2.12	1.36%	0.19
C[C@H](CCC(=O)O)[C@H]1CC[C@H]2[C@@H]3CC[C@@H]4C[C@H](O)CC[C@]4(C)[C@H]3CC[C@]12C [lithocholic-acid]	-0.57	0.93	-0.13	0.9%	-0.77
CCC(C)(C)C(=O)C(=O)N1CCC[C@H]1C(=O)OCCCc1cccnc1	0.46	0.86	1.28	-0.32%	1.17
CC(C)=CCC/C(C)=C/CC/C(C)=C/C=C/C(C)=C/C(=O)O [peretinoin]	0.75	0.23	-1.49	0.48%	0.08
CCCCNc1ccc(C(=O)OCCN(C)C)cc1 [tetracaine]	2.75	-1.31	-0.22	-2.39%	0.71
CN(C)CC[C@H](CSc1ccccc1)Nc1ccc(S(=O)(=O)NC(=O)c2ccc(N3CCN(Cc4ccccc4-c4ccc(Cl)cc4)CC3)cc2)cc1[N+](=O)[O-]	-0.41	-0.39	-6.74	-16.3%	-20.2
CC1CCN(CCCC(=O)c2ccc(F)cc2)CC1 [melperone]	1.03	-0.88	-1.43	0.99%	2.13
COC(=O)[C@]12CCC(C)(C)C[C@H]1[C@H]1C(=O)C=C3[C@@]4(C)C=C(C#N)C(=O)C(C)(C)[C@@H]4CC[C@@]3(C)[C@]1(C)CC2 [Bardoxolone Methyl]	2.85	3.94	-1.03	33.7% (active)	-23.4
C[N+](C)(C)NCCC(=O)O [meldonium]	-1.15	-0.85	-2.99	-0.28%	-2.51
O=C(CCCCCN1C(=O)c2cccc3cccc(c23)C1=O)NO [scriptaid]	4.82	3.4	-3.14	-13.6%	-24.8
Clc1cccc(N2CCNCC2)c1	-1.68	-2.45	-0.72	-3.2%	-2.99
CC1CS(=O)(=O)CCN1/N=C/c1ccc([N+](=O)[O-])o1 (stereo not given) [nifurtimox]	-0.09	0.8	-1.28	2.01%	1.23
Fc1ccccc1-c1nc2ccn(Cc3ccc(-c4ccc(C(F)(F)F)cc4C(F)(F)F)nn3)cc-2n1 [tegobuvir]	0.53	2.58	3.4	1.35%	-1.75
CC1=C(C)C(=O)C(C(CCCCCC(=O)O)c2ccccc2)=C(C)C1=O (stereo not given) [seratrodast]	-0.6	-1.68	1.92	2.24%	1.24
CCO/N=C(\C(=O)N[C@@H]1C(=O)N2C(C(=O)[O-])=C(Sc3nc(-c4cc[n+](C)cc4)cs3)CS[C@H]12)c1nsc(NP(=O)(O)O)n1 [ceftaroline-fosamil]	3.38	2.02	4.54	4.34%	3.55
